# Test results published in the supplement of paper PMC9433436.
# ± gives the standard deviation of the averaged measurements. Over roughly 4,100 sequences, “relative kcat/Km (krel) vs genomic leader AAAGAU” has its median near 1.7; the highest 2% begin near 6.5. Shown is part of a subset that was picked to be rich in the highest values.
# Target: T1, E. coli RNase P holoenzyme (M1 P RNA + rnpA protein) (UniProt P0A7Y8)
# T1 sequence: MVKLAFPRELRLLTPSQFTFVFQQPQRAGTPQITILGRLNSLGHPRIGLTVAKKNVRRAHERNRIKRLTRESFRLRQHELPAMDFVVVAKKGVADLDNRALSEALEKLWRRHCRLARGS
# Assay: relative kcat/Km (krel) vs genomic leader AAAGAU (relative (reference leader = 1)); higher = faster RNase P cleavage
# Procedure: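 HTS-Kin: a pool of ptRNA-Met (21C construct) with all 4096 combinations of 5' leader nucleotides N(-6) to N(-1) was processed in vitro by E. coli RNase P (P RNA + rnpA/C5 protein) under multiple-turnover conditions at 37 C, pH 8, 17.5 mM MgCl2. Residual substrate was Illumina-sequenced at several fractions reacted, and relative kcat/Km (krel) was computed by internal competition kinetics, calibrated to the genomic leader (AAAGAU = 1). The listed hexamer is the varied N(-6)..N(-1) leader (DNA letters), and it sits between a fixed 5' stem-loop flank (GCAUGCACGAAAGUGCGUGCUAUGAA) and the mature tRNA-Met starting GGCUACGUAGCUCAGUUGG. Two technical replicates are averaged.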
# [1] = fraction of substrate reacted: ~9-10% (9.79% repeat 1, 9.1% repeat 2)
# [2] = fraction of substrate reacted: ~13-16% (15.68% repeat 1, 13.17% repeat 2)
# [3] = fraction of substrate reacted: ~26-29% (28.66% repeat 1, 26.4% repeat 2)
Sequence,relative kcat/Km [1],relative kcat/Km [2],relative kcat/Km [3]
CTCCAG,2.81 ± 1.9,2.34 ± 0.026,4.6 ± 1.3
TTCACA,4.51 ± 1.9,5.55 ± 0.86,7.72 ± 3.1
CAAAGC,1.07 ± 0.26,1.12 ± 1.1,1.94 ± 1.2
GGTTGG,–,–,1.05 ± 0.77
GTCTGT,–,–,2.58 ± 2
TACCAT,3.78 ± 1.5,5.08 ± 1.6,7.73 ± 3.6
ATCGCA,3.36 ± 1,4.58 ± 0.2,6.35 ± 2.8
ATCTCC,3.67 ± 0.85,4.83 ± 1.4,6.39 ± 2.9
GCACGT,–,–,0.727 ± 0.1
GACTCC,3.31 ± 0.62,4.26 ± 0.76,5.61 ± 2
ACTGTC,1.77 ± 1.3,0.935 ± 0.31,1.12 ± 0.25
GTGTCA,1.15 ± 0.97,0.779 ± 0.57,1.49 ± 0.16
TTTCTA,2.15 ± 0.72,2.3 ± 0.57,2.89 ± 1.2
GGGTTC,0.445 ± 0.035,0.916 ± 0.37,0.82 ± 0.16
TCCTAT,4.03 ± 0.47,6.02 ± 0.85,9.38 ± 4.8
TGGAAA,1.63 ± 1.1,0.838 ± 0.78,1.61 ± 0.29
TTACAC,4.14 ± 1.9,4.92 ± 0.61,6.4 ± 2.5
CCATAA,3.55 ± 1.6,2.67 ± 0.37,3.58 ± 0.78
AGTCAT,3.31 ± 1.6,5 ± 1.1,6.79 ± 3.2
GTTGTT,0.832 ± 0.53,0.86 ± 0.24,1.07 ± 0.92
CTACTT,2.09 ± 0.14,2.2 ± 0.49,2.49 ± 0.63
ATCCTT,3.24 ± 1.5,4.36 ± 0.24,5.37 ± 2.3
GGGACA,1.4 ± 1.2,0.801 ± 0.45,1.2 ± 0.15
TCCCAT,4.48 ± 2.4,5.74 ± 1,8.73 ± 3.7
CTCTAC,4.76 ± 1.6,6.63 ± 1.3,8.97 ± 3.6
TTTTTT,3.31 ± 1.9,3.41 ± 0.27,4.9 ± 1.7

Sequence,relative kcat/Km [1],relative kcat/Km [2],relative kcat/Km [3]
GGCACC,1.52 ± 1.3,1.01 ± 0.24,2.04 ± 0.18
CTCTAG,3.37 ± 2.2,3.41 ± 0.89,5.82 ± 2
CAGTCA,1.56 ± 0.78,1.64 ± 1.4,2.56 ± 1.5
GCCGAC,2.64 ± 1.3,3.49 ± 0.69,5.36 ± 2.2
TGTCAC,3.25 ± 2.2,4.8 ± 0.85,7.18 ± 3
TAATTC,2.12 ± 1.6,2.45 ± 0.42,3.22 ± 0.89
GACCAA,1.8 ± 0.3,3.47 ± 1.1,4.86 ± 1.5
CTATGT,0.766 ± 0.47,1.38 ± 0.98,–
CTTTTT,2.99 ± 1.5,3.27 ± 0.75,4.46 ± 1.3
TGATAT,1.84 ± 0.025,3.77 ± 0.75,6.11 ± 3.1
GCCAAT,3.15 ± 0.068,2.75 ± 1.7,4.52 ± 2.3
ATCCGA,4.57 ± 1.7,4.95 ± 0.73,7.19 ± 2.7
GTCACT,3.36 ± 0.97,3.29 ± 0.15,6.31 ± 2.5
AAATTC,2.35 ± 1.4,1.98 ± 0.19,2.34 ± 0.6
TATTCC,2.05 ± 0.31,2.87 ± 0.33,3.57 ± 1.4
TGGGGT,–,–,1.83 ± 0.45
TCGGAA,1.2 ± 1.2,1.23 ± 0.93,1.33 ± 0.09
GCTATC,1.45 ± 0.98,0.842 ± 0.77,1.645 ± 0.013
ATTTAG,–,2.526 ± 0.01,3.82 ± 0.68
GGCAAT,1.76 ± 0.086,1.558 ± 0.015,3.04 ± 1.2
GCCTAT,2.77 ± 0.47,3.91 ± 0.98,6.22 ± 2.8
TTGCCG,–,–,0.519 ± 0.071
GACTCA,3.33 ± 1.5,4.56 ± 0.1,5.69 ± 2.1
AACAGA,3.71 ± 2.3,4.083 ± 0.036,5.65 ± 2.1
AGTCAA,2.58 ± 0.11,4 ± 1.2,6.05 ± 2.9
AAGTAC,3.18 ± 1.6,3.53 ± 0.57,4.86 ± 1.7

Sequence,relative kcat/Km [1],relative kcat/Km [2],relative kcat/Km [3]
GTCTCT,4.15 ± 1.8,5.51 ± 0.37,7.16 ± 1.8
GTCGCT,2.09 ± 1.2,2.03 ± 0.41,3.35 ± 1
GAGAAA,2.38 ± 1.1,3.13 ± 0.99,3.4 ± 0.98
TCCGCA,4.56 ± 2.3,5.02 ± 0.26,6.95 ± 2.4
CTGCCA,1.58 ± 1,0.692 ± 0.67,1.19 ± 0.3
ATCTCA,3.67 ± 2,4.25 ± 0.21,6.06 ± 2.4
TCAATT,2.1 ± 1.1,1.92 ± 0.12,2.3 ± 0.3
TACCGG,–,–,1.29 ± 0.22
GGCGAT,1.24 ± 0.38,1.52 ± 0.5,2.32 ± 0.83
TCCAGC,4.58 ± 2.5,4.83 ± 0.15,6.09 ± 2
CCTTCA,1.71 ± 1.4,1.18 ± 0.065,1.84 ± 0.056
AGTCGA,2.68 ± 0.35,3.65 ± 1.2,5.59 ± 2
CGCGAA,2.89 ± 0.49,3.39 ± 1.2,4.94 ± 1.5
TAAAGA,1.01 ± 0.34,1.61 ± 0.79,3.01 ± 1.7
GTCCGG,–,–,1.17 ± 0.26
CACTTC,2.93 ± 0.5,3.69 ± 0.85,5.44 ± 2.2
TGCTAC,2.42 ± 1.5,2.16 ± 0.89,4.62 ± 2.6
CGGATT,–,–,0.799 ± 0.34
GTTTTA,2.83 ± 1.7,2.56 ± 0.17,3.52 ± 1
CGTCAT,2.843 ± 0.013,4.98 ± 1.9,6.96 ± 3.1
GTCACG,–,1.84 ± 0.86,3.97 ± 0.54
AACTAC,3.89 ± 1.7,4.66 ± 0.63,6.38 ± 2.5
GCTCGC,1.28 ± 1.3,1.58 ± 0.13,1.96 ± 0.049
GTCCAT,4.26 ± 0.8,6.41 ± 1.5,9.1 ± 4.4
GATGAG,–,–,0.577 ± 0.44
CACAAG,1.66 ± 0.94,1.78 ± 0.81,3.72 ± 0.99

Sequence,relative kcat/Km [1],relative kcat/Km [2],relative kcat/Km [3]
ACGGGT,–,–,1.35 ± 0.62
CCCTTT,2.73 ± 0.52,3.73 ± 1.1,5.02 ± 2
GACGCT,2.24 ± 0.19,2.17 ± 0.8,3.11 ± 1.4
ATCCAA,3.15 ± 0.43,4.2 ± 1.2,6.3 ± 2.3
GACTAC,4 ± 0.5,6.14 ± 3,8.43 ± 3.9
GTCAAA,4.62 ± 1.6,5.99 ± 1.9,8.75 ± 3.3
ATCAGG,0.528 ± 0.016,–,1.41 ± 0.062
ATACGT,0.722 ± 0.057,1.92 ± 1.6,–
AATTAG,–,1.34 ± 0.23,3.09 ± 1.5
CCTTTC,2.13 ± 0.9,2.39 ± 0.27,3.08 ± 0.83
GGCGGT,–,–,1.38 ± 0.92
TTCTTG,1.95 ± 1.7,1.96 ± 0.17,4 ± 1.1
TTTTGG,0.508 ± 0.012,–,0.844 ± 0.31
GGCGAC,2.53 ± 0.11,2.47 ± 1.2,4.08 ± 1.4
TCTCGA,3.05 ± 0.36,3.16 ± 0.42,4.89 ± 2
TTCCGC,4.23 ± 1.3,5.35 ± 0.93,8.49 ± 3.5
TGGTCT,–,–,0.817 ± 0.39
GTTATG,–,1.56 ± 0.24,3.32 ± 0.7
GGATAC,1.9 ± 1.2,1.76 ± 0.55,3.05 ± 0.7
TATTGT,0.735 ± 0.4,–,–
CAGCTT,2.22 ± 1.1,1.55 ± 0.38,2.33 ± 0.38
TTAGGG,0.357 ± 0.048,1.11 ± 0.86,2.15 ± 2.1
CACGAC,3.62 ± 0.058,5.56 ± 2.7,7.35 ± 3
